Laboratory results taken from PubChem BioAssay AID2530 (National Center for Advancing Translational Sciences (NCATS), 2010).
Records with an inconclusive call do not appear. A call without a number means that no potency is given here. Active and inactive are the calls of the source. Calls come from the whole dose curve; as a rule, active = well fitted inhibition curve with a large enough effect; inconclusive = small, poorly fitted or top-dose-only effect; inactive = flat fitted curve, though single readings scatter.

Target: Luciferin 4-monooxygenase (Photuris pensylvanica) (UniProt Q27757)
Experiment: Secondary Assay for Luciferase (Kinase-Glo TM) Inhibition Counterscreen
Summary of the method: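 Kinase-Glo firefly-type luciferase with 10 uM ATP in 50 mM imidazole pH 7.2, 50 mM KCl, 7 mM MgCl2, 0.01% Tween 20, 0.05% BSA. Luminescence read after 8 min at ambient temperature, normalized to DMSO and 40 uM SIB 1757, then Hill-fitted.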
Potency is the fitted concentration of half-maximal effect.

**Q.** `COC(=O)CSC1=NS(=O)(=O)c2ccccc21` was tested. Which Potency did it give?
**A.** inactive

**Q.** For `Cc1ccc(NS(=O)(=O)c2cc3c(cc2-c2ccccc2)NC(=O)CO3)cc1C`, which Potency is on record?
**A.** inactive

**Q.** Which Potency does the source give for `COc1cc(/C=N/N2C(C)CCCC2C)cc(OC)c1O` (stereo not drawn) here?
**A.** inactive

**Q.** For `Cc1ccc(NS(=O)(=O)c2ccc3c(c2)n(C)c(=O)n3C)cc1C`, which Potency is on record?
**A.** inactive

**Q.** `O=S(=O)(c1ccc2c(c1)OCCO2)N1CCN(S(=O)(=O)c2c(F)cccc2F)CC1` was tested. Which Potency did it give?
**A.** inactive

**Q.** Which Potency does the source give for `COc1cccc(Cn2ncc3c4sc(S(C)=O)cc4n(C)c3c2=O)c1` (stereo not drawn) here?
**A.** inactive

**Q.** With `COc1ccc(C(=O)C[n+]2ccc(N)c(C)c2C)cc1` as the compound, how does the Potency read?
**A.** inactive

**Q.** With `O=C1CCc2cc(S(=O)(=O)Nc3cccc4ccccc34)ccc2N1` as the compound, how does the Potency read?
**A.** inactive

**Q.** `Cc1ccc(NS(=O)(=O)c2ccc3c(c2)oc(=O)n3C)cc1C` was tested. Which Potency did it give?
**A.** inactive

**Q.** For `Cc1ccc(NS(=O)(=O)c2ccc3c(c2)CCC(=O)N3)cc1`, which Potency is on record?
**A.** inactive

**Q.** For `COc1ccc(-c2cc3nc(C)n(N)c(=O)c3s2)cc1`, which Potency is on record?
**A.** 2.31 µM (active)

**Q.** How did the Potency turn out when `Cc1ccc(S(=O)(=O)/N=C2/C=C(Sc3ncn[nH]3)C(=O)c3ccccc32)cc1` was run?
**A.** inactive

**Q.** For `O=C(COC(=O)CCC(=O)c1ccc(F)cc1)Nc1ccc(F)cc1F`, which Potency is on record?
**A.** inactive

**Q.** Which Potency does the source give for `COc1cc(Cl)c(C)cc1NC(=O)COC(=O)c1cc[n+]([O-])cc1` here?
**A.** inactive

**Q.** With `COc1cccc(OC2=NS(=O)(=O)c3ccccc32)c1` as the compound, how does the Potency read?
**A.** inactive

**Q.** How did the Potency turn out when `O=C(Nc1ccc2c(c1)OCCO2)c1ccccn1` was run?
**A.** 18.3 µM (active)

**Q.** For `Cc1cccc(NS(=O)(=O)c2ccc3c(c2)CCC(=O)N3)c1`, which Potency is on record?
**A.** inactive

**Q.** Which Potency does the source give for `Cc1ccc(NS(=O)(=O)c2ccc3c(c2)CCC(=O)N3)cc1C` here?
**A.** inactive
